Assay outcomes deposited in PubChem by Sanford-Burnham Center for Chemical Genomics.
CYP2C9 act – CYP2C9 (human) activation; P11712; recombinant CYP2C9, luciferin-H conversion, luminescence; active compounds read high; factor 1 = untreated enzyme, 0 = blocked; activation factor at 5 µM; hit rate 1.4% among 96,000;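 active means activation factor of 2 or more for CYP2C9 at a 5 µM dose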
CYP2C19 inh – blocks human cytochrome P450 2C19; AID 778; P33261; hit rate 21% among 96,000; inhibition, % at 5 µM; CYP2C19 Supersomes, luciferin-H EGE luminescence, 30 min;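 active means CYP2C19 inhibition above a set limit at 5 µM in the primary screen, cut at about 50% in these data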
CYP2C19 activ – cytochrome P450 2C19 (human) activation; P33261; recombinant CYP2C19, luciferin-H EGE luminescence; active compounds read high; 0 = fully inhibited enzyme, 1 = untreated enzyme; activation factor at 5 µM; 96,000 tested, under 10 active; AID 1025;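 active means activation factor of at least 2 at 5 µM in the primary screen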
CD11b adhes enh – enhancers of human CD11b/CD18 binding to fibrinogen. K562 CD11b/CD18 adhesion to fibrinogen, ATPlite luminescence. P05107+P11215. activation, % at 10 µM. hit rate 0.07% among 93,000;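 active means 10 µM primary screen giving 50% or more activity, confirmed by 40% or more on retest at that dose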
Target sequence (P05107 whole entry, looked up, other chains not shown): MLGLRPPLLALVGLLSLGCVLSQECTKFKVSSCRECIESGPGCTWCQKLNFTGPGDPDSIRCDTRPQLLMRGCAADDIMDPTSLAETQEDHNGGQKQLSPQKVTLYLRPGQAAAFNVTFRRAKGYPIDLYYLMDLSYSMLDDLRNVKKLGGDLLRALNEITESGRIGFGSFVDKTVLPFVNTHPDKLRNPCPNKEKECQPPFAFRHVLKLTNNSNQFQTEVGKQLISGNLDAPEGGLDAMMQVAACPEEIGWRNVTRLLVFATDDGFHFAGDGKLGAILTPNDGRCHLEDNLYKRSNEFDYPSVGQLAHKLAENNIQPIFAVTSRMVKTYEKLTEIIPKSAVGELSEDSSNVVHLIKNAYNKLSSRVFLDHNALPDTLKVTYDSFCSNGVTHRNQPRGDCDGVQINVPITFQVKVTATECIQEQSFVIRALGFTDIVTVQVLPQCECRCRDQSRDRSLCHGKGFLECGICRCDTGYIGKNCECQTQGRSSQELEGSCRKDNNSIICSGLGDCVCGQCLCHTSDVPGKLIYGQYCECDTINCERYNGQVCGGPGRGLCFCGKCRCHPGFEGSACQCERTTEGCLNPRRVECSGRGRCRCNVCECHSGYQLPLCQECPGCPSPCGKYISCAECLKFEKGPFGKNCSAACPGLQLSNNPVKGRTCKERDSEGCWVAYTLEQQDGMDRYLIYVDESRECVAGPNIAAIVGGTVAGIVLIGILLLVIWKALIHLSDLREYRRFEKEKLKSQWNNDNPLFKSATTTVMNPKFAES
CYP2C9 inh – blocks human cytochrome P450 2C9. inhibition, % at 5 µM. hit rate 20% among 96,000. CYP2C9 Supersomes, luciferin-H conversion, luminescence;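 active means blocking of liver enzyme CYP2C9 beyond about 50% at 5 µM, limit read from the data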
CD11b adhes inh – CD11b/CD18-fibrinogen binding inhibition; AID 1497; inhibition, % at 10 µM; hit rate 0.54% among 93,000; K562 CD11b/CD18 adhesion to fibrinogen, ATPlite luminescence; Mn2+ added to activate the integrin; P05107+P11215;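 active means primary inhibition of 50% or more at 10 µM, then 40% or more on retest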
Numbers stand for hits; - = inactive; . = no result shown. This is a sample that favours compounds with a hit; in the whole collection about 28% have one here.

SMILES | CYP2C9 act | CYP2C19 inh | CYP2C19 activ | CD11b adhes enh | CYP2C9 inh | CD11b adhes inh
COc1ccc(S(=O)(=O)N(C)CC(=O)Nc2cccc(C(C)=O)c2)cc1 | - | 88 | - | - | - | -
Cc1ccc(N2CCN(CCc3nc4cc(NC(=O)c5ccco5)ccc4n3C)CC2)cc1 | - | - | - | - | 69 | -
COC(=O)c1sc(=S)sc1C(=O)OC | - | 52 | - | - | - | -
NC(=O)C1CCN(C(=O)Cn2cccc2C(=O)c2ccccc2)CC1 | - | - | - | - | - | -
COc1ccc(-c2ccc(S(=O)(=O)N3CCOCC3)cc2)cc1 | - | - | - | - | - | -
COc1cc2c(cc1NC(=O)CSc1nnc(COc3ccc(Cl)cc3)n1C)oc1ccccc12 | - | - | - | . | - | .
c1ccc(Oc2ccc(-c3ccnc4nc(N5CCN(c6ccccc6)CC5)nn34)cc2)cc1 | - | - | - | . | 59 | .
COc1ccc2[nH]c(=O)c(COC(=O)c3ccco3)cc2c1 | - | - | - | - | - | -
COc1ccc(C2CC(c3cccc(C)c3)n3nc(N)nc3N2)cc1 (configuration not stated) | - | - | - | - | - | -
CCn1c(SCC(=O)N/N=C/C(C)=C/c2ccco2)nnc1-c1ccccc1 | - | 84.8 | - | - | - | -
Cc1ccc(S(=O)(=O)NCC2CCC(C(=O)NCc3ccco3)CC2)cc1 (configuration not stated) | - | 54 | - | - | - | -
O=C(COc1ccc(Cl)cc1)N1CCN(S(=O)(=O)c2ccccc2)CC1 | - | 54.8 | - | - | - | -
COc1cc2c(cc1NC(=O)COC(=O)c1ccc(C(C)(C)C)cc1)oc1ccccc12 | . | . | . | - | . | -
CCOC(=O)c1sc(NC(=O)C2C3C=CC(C3)C2C(=O)O)nc1C (configuration not stated) | - | - | - | - | - | -
O=C1C2CCCN2C(c2ccccc2)N1c1nccs1 (configuration not stated) | - | - | - | - | - | -
Cc1cccc(S(=O)(=O)C(C#N)c2nc3ccccc3nc2N2CC(C)OC(C)C2)c1 (configuration not stated) | - | - | - | - | - | 95
Cc1ccsc1/C=N/n1c(COc2ccccc2)n[nH]c1=S | . | . | . | - | . | -
Cc1ccc(NC(=O)Cn2c(=O)n(CCCCC(=O)NCc3ccco3)c(=O)c3ccccc32)cc1 | - | - | - | - | 82 | -
CCOc1ccc(C(=O)Nc2cc(-c3nc4ccccc4[nH]3)ccc2C)cc1[N+](=O)[O-] | - | 82 | - | . | 65 | .
C=CCN1C(=O)C(CC(=O)Nc2ccc(C)cc2)SC1=Nc1c(C)n(C)n(-c2ccccc2)c1=O (configuration not stated) | - | 62 | - | - | 66 | -
Cc1ccc(C)c(Cn2c(C(C)O)nc3ccccc32)c1 (configuration not stated) | - | - | - | - | - | -
COc1cccc(C2C3=C(N=c4s/c(=C\c5cccc(O)c5)c(=O)n42)c2ccccc2CC3)c1OC (configuration not stated) | . | . | . | - | . | -
c1ccc(-n2ncc3c(NCc4cccs4)ncnc32)cc1 | - | 60 | - | - | 81 | -
NC(=O)c1c(-c2ccccc2)oc2ccc(O)cc12 | 2.1 | - | - | - | - | -
COc1ccc2c(c1)c(=O)oc1cc(OCC(=O)N3CCCC(C)C3)ccc12 (configuration not stated) | - | 99 | - | . | - | .
SMILES | CYP2C9 act | CYP2C19 inh | CYP2C19 activ | CD11b adhes enh | CYP2C9 inh | CD11b adhes inh
CN(C(=O)Nc1ccc(Cl)cc1Cl)[C@H]1c2cc(Br)ccc2OC[C@H]1CO | - | - | - | - | 87 | -
Cc1occc1-c1nnc(SCC(=O)c2c[nH]c3ccccc23)n1C | - | 98.4 | - | - | 53.5 | -
CCOC(=O)C(Oc1ccc2c(-c3ccccc3)cc(=O)oc2c1C)c1ccccc1 (configuration not stated) | . | . | . | - | . | -
CCN(CC)S(=O)(=O)c1ccc2c(c1)nc(SCC(=O)NC1CC1)n2-c1ccccc1OC | - | - | - | - | 75.4 | -
O=C(COC(=O)c1ccccc1NC(=O)c1ccco1)NCCC1=CCCCC1 | - | - | - | - | 84 | -
COc1cc(OC)cc(-n2nnnc2SCC(=O)NCc2ccc3c(c2)OCO3)c1 | - | 53 | - | - | - | -
COc1ccccc1-c1nn2c(-c3ccccc3Cl)nnc2s1 | - | - | - | - | - | -
Cc1ccc(C)c2[nH]c(=O)c(CCNC(=O)C(C)(C)C)cc12 | - | - | - | - | - | -
O=c1c2c3nc4ccccc4nc3n(/N=C/c3ccco3)c2ncn1CCC1=CCCCC1 | - | 55 | - | - | 58 | -
CCOC(=O)CN(C(=O)CSc1nnc2c(n1)[nH]c1ccc(F)cc12)c1ccccc1 | - | 100.2 | - | . | 74.9 | .
CCOC(=O)CSC1=C(C#N)C(c2ccc(Cl)cc2)CC(=O)N1 (configuration not stated) | - | 96 | - | - | 98 | -
C=CCNS(=O)(=O)c1nc(C)c(Cl)c(C)c1C#N | - | - | - | - | - | -
CC1CCN(C(=O)CSc2nnc(CSc3ncccn3)n2C)CC1 | - | - | - | - | - | -
O=c1c2cnn(-c3ccccc3)c2ncn1Cc1ccco1 | - | - | - | - | 50 | -
O=C(Nc1ccc(F)cc1)c1ccccc1CC[N+](=O)[O-] | - | - | - | - | - | -
CCn1cnc2cc(NS(=O)(=O)c3ccc(C)cc3)ccc21 | - | 88.7 | - | - | 84.0 | -
CCc1ccc(OCC(=O)Nc2cc(S(=O)(=O)CC)ccc2O)cc1 | - | - | - | - | 78.7 | -
Cc1cc(NC(=O)c2cccc(S(=O)(=O)N3CCCCCC3)c2)n(-c2ccccn2)n1 | - | - | - | - | - | -
CCCCCOc1ccc(NS(C)(=O)=O)cc1 | - | - | - | - | - | -
CCOC(=O)c1c(C)nc2sc3c(=O)n(-c4ccc(C(C)=O)cc4)cnc3c2c1-c1ccc(OC)cc1 | - | 70.0 | - | - | 76.5 | -
COc1cccc(Nc2nc(-c3sc(NC(=O)c4ccco4)nc3C)cs2)c1 | - | - | - | . | 72.4 | .
CCCn1nc2cc(C(=O)NC3CCCc4ccccc43)ccc2c1OCC (configuration not stated) | - | - | - | . | - | .
COc1ccc(NC(=O)CN2CCC(C)CC2)c([N+](=O)[O-])c1 | - | 64.8 | - | - | 53.7 | -
CCOC(=O)c1c(-c2ccccc2)oc2ccc(OC)cc12 | - | 52 | - | - | 65 | -
C=CCNc1oc(COc2ccc(C)cc2)nc1C#N | - | 65 | - | - | - | -
O=[N+]([O-])c1ccc(N2CCCCC2)c(Cl)c1N1CCCCC1 | - | - | - | . | 50 | .
O=C(Nc1ccc(Cc2ccncc2)cc1)C1CCC(N2C(=O)C3C4C=CC(C5CC45)C3C2=O)CC1 (configuration not stated) | - | - | - | - | 74 | -
Cc1ccccc1-c1nnc(SCCOc2ccc3c(C)cc(=O)oc3c2)o1 | - | - | - | - | - | -
Cc1ccc(S(=O)(=O)N2CCCC2)cc1C(=O)O | - | - | - | - | - | -
Cc1nn(C(C)C(=O)N2CCc3ccccc32)c(C)c1[N+](=O)[O-] (configuration not stated) | - | 55.4 | - | - | 67.7 | -
